Laboratory results as given in PubChem BioAssay (EPA / NIEHS).
Activity calls are given as the source filed them. How the source made its calls: active means hit-call score of the fitted dose curve at least 0.9, where 1 is the maximum; inactive means score below 0.9.

Assay: ATG_TCF_b_cat_CIS: Attagene CIS-FACTORIAL HepG2 Assay for human T-Cell-Factor with beta-catenin (TCF/b-cat) (AID 2282965)
Conditions: HepG2 TCF/beta-catenin cis-reporter transcription, actives raise or lower the signal
Procedure: ATG_CIS is a cell-based, multiplexed-readout assay that uses HepG2, a human liver cell line, with measurements taken at 24 hours after chemical dosing in a 24-well plate.ATG_TCF_b_cat_CIS is one of 52 assay component(s) measured or calculated from the ATG_CIS assay. It is designed to make measurements of mRNA induction, a form of inducible reporter, as detected with fluorescence intensity signals by Reverse transcription polymerase chain reaction (RT-PCR) and Capillary electrophoresis technology.Data from the assay component ATG_TCF_b_cat_CIS was analyzed into 1 assay endpoint. This assay endpoint, ATG_TCF_b_cat_CIS, was analyzed with bidirectional fitting relative to DMSO as the negative control and baseline of activity. Using a type of inducible reporter, measures of mRNA for gain or loss-of-signal activity can be used to understand the reporter gene at the transcription factor-level as they relate to the gene TCF7 and TCF7L2 and LEF1 and TCF7L1. Furthermore, this assay endpoint can be referred to as a primary readout, because this assay has produced multiple assay endpoints where this one serves a reporter gene function. To generalize the intended target to other relatable targets, this assay endpoint is annotated to the dna binding intended target family, where the subfamily is HMG box protein.
Human liver HepG2 cells are transiently transfected with multiple reporter transcription units (MRTUs) in 6-well plates using FuGene 6 reagent (Roche; 3 ml FuGene/1 mg DNA). The MRTU constructs are regulated by a cis-regulating element (promoter). […] A major difference between the CIS and TRANS system is that in CIS activities of endogenous TFs are measured, whereas the TRANS assay evaluates changes in activities of exogenous, chimeric NR-Gal4 proteins. […] At the end of 24 hour incubation, total RNA was isolated using TriZol reagent (Invitrogen). The isolated RNA is then reverse-transcribed using oligo(dT) primer and Mo-MLV reverse transcriptase (Invitrogen) with DNAse I (Ambion) treatment for 30 min. The one-tenth of the produced cDNA was amplified by PCR using Taq DNA polymerase (Invitrogen) and two reporter sequence-specific primers. The PCR products were fluorescently labeled by primer extension with 6-arboxyfluorescein (6-FAM) 5'-labeled reporter sequence-specific primer (2 min at 95 C, 20 s at 68 C and 10 min at 72 C) and these products were digested with 5U of HpaI (New England Biolabs) for 2h at 37 C. The fragments were purified using Qiaquick PCR columns (Qiagen), analyzed on an ABI 3130xL genetic analyzer (Applied Biosystems) with peak positions identified by using a set of X-rhodamine (ROX)-labeled MapMarker1000 molecular weight standards (BioVentures). The raw capillary electrophoresis data was processed using Attagraph software (Attagene).

For COC(=O)CCC(=O)OC, which outcome is on record?
The outcome was “inactive”.

Which outcome does the source give for CC(C)c1cccc(C(C)C)c1 here?
The outcome was “inactive”.

Which AC50 does the source give for O=C(N[C@@H](c1ccccc1)[C@@H]1CCCCN1)c1cccc(C(F)(F)F)c1Cl here?
The AC50 was 16.6 µM (active).

With Cc1cc(SC2=C(O)C[C@@](CCc3ccc(N)cc3)(C(C)C)OC2=O)c(C(C)(C)C)cc1CO as the compound, how does the outcome read?
The outcome was “inactive”.

With CSc1ccc(Oc2ccc(S(N)(=O)=O)cc2CN(C)C)cc1C as the compound, how does the AC50 read?
The AC50 was 55 µM (active).

Which outcome does the source give for CCCCc1nc2cccnc2n1Cc1ccc(-c2ccccc2-c2nnn[nH]2)cc1 here?
Its outcome is “inactive”.

Which AC50 does the source give for CCc1nc(N)nc(N)c1-c1ccc(Cl)cc1 here?
Its AC50 is 60.1 µM (active).

With Cc1ccc(C(C)(C)C)c(O)c1 as the compound, how does the AC50 read?
Its AC50 is 161 µM (active).

For O=C1O[C@H]([C@H](O)CO)C(O)=C1O, which outcome is on record?
The outcome was “inactive”.

For O=NO, which outcome is on record?
Its outcome is “inactive”.

With COC(=O)[C@H]1[C@H]2C[C@@H]3c4[nH]c5cc(OC)ccc5c4CCN3C[C@H]2C[C@@H](OC(=O)c2cc(OC)c(OC)c(OC)c2)[C@@H]1OC as the compound, how does the AC50 read?
Its AC50 is 7.31 µM (active).

Which outcome does the source give for N[C@@H](Cc1c[nH]c2ccccc12)C(=O)O here?
Its outcome is “inactive”.

For CN(C)CCCN1c2ccccc2Sc2ccc(Cl)cc21, which AC50 is on record?
Its AC50 is 7.68 µM (active).

For Cc1cn([C@H]2C=C[C@@H](CO)O2)c(=O)[nH]c1=O, which outcome is on record?
Its outcome is “inactive”.

For S=c1[nH]c2ccccc2s1, which outcome is on record?
Its outcome is “inactive”.

Which outcome does the source give for CC(COCC(C)OC(=O)c1ccccc1)OC(=O)c1ccccc1 (stereo not given) here?
Its outcome is “inactive”.

With NC(=Nc1ccccc1)Nc1ccccc1 as the compound, how does the AC50 read?
Its AC50 is 6.54 µM (active).

Which outcome does the source give for C=CCc1ccc(OC)c(OC)c1 here?
Its outcome is “inactive”.

Which outcome does the source give for COc1ccc(C(=O)Nc2nc3ccccc3c(NCc3ccccc3)c2C#N)cc1 here?
Its outcome is “inactive”.

Which outcome does the source give for CCCC(=O)O here?
The outcome was “inactive”.

Which outcome does the source give for CC(C)NCC(O)c1ccc(O)c(O)c1 (stereo not given) here?
Its outcome is “inactive”.

For Cc1occc(=O)c1O, which outcome is on record?
The outcome was “inactive”.

With O=C1NC(=O)C(c2ccccc2)(c2ccccc2)N1 as the compound, how does the outcome read?
Its outcome is “inactive”.

For CCN(CC)CCOc1ccc(C(=C(Cl)c2ccccc2)c2ccccc2)cc1, which outcome is on record?
Its outcome is “inactive”.

Which outcome does the source give for OCC(CO)n1cnc(-c2ccc(F)cc2)c1-c1ccnc(Oc2ccccc2)n1 here?
The outcome was “inactive”.

For CCCCCCCC(=O)OC, which outcome is on record?
The outcome was “inactive”.

For Cn1cnc2c1c(=O)[nH]c(=O)n2C, which outcome is on record?
Its outcome is “inactive”.

For CC(C)COC(=O)CCCCC(=O)OCC(C)C, which outcome is on record?
The outcome was “inactive”.

For O=C(O)CN(CC(=O)O)CC(=O)O, which outcome is on record?
Its outcome is “inactive”.

With CN(C)CCCN(C)CCCN(C)C as the compound, how does the outcome read?
The outcome was “inactive”.

For CC(C)(C)c1ccccc1, which outcome is on record?
Its outcome is “inactive”.

Which outcome does the source give for CC1(C)C(=O)NC(=O)N1CO here?
The outcome was “inactive”.

With NC1CCCCC1 as the compound, how does the outcome read?
Its outcome is “inactive”.

With O=C(O)c1cccnc1 as the compound, how does the outcome read?
The outcome was “inactive”.

With CC(C)c1cccc(C(C)C)c1NC(=O)NS(=O)(=O)c1cc(C(C)(C)O)co1 as the compound, how does the outcome read?
Its outcome is “inactive”.

Which outcome does the source give for CC(=O)CC(c1ccccc1)c1c(O)c2ccccc2oc1=O (stereo not given) here?
The outcome was “inactive”.

For CCCCCCC(C=O)=Cc1ccccc1, which outcome is on record?
Its outcome is “inactive”.

For CC(=O)O, which outcome is on record?
Its outcome is “inactive”.

Which AC50 does the source give for CCc1cc(C2=C(C(=O)O)N(c3ccccc3C(F)(F)F)S(=O)(=O)c3ccccc32)cc2c1OCO2 here?
Its AC50 is 122 µM (active).

Which AC50 does the source give for CCCCCCCCCCCCCCCCO here?
The AC50 was 159 µM (active).
